# Assay results: PubChem BioAssay (NCI)
# This is part of a sample that, as a whole, favours compounds with a hit. Of some 79,000 tested, about 15% had one in any assay. Active and inactive are the calls of the source. No stated cut-off is given here; in the data, active means growth inhibition above about 70%; inactive means the rest.
# Experiment: NCI Yeast Anticancer Drug Screen. Data for the bub3 strain (AID 167)
# Settings: S. cerevisiae bub3 mutant strain, at 5.0 µM (retest, dose inferred, filed as 0.5), hits give high values
# Procedure, shortened: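 Readout: yeast growth inhibition, expressed relative to vehicle-only wells. The test organism is a mutant strain from a panel with lesions in DNA repair or checkpoint genes.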
row,SMILES,growth inhibition
1,CCOC(=O)C[P+](c1ccc(C)cc1)(c1ccc(C)cc1)c1ccc(C)cc1,21% (inactive)
2,O=C(NCCl)Nc1ccccc1,6% (inactive)
3,O=c1[nH]c2ccccc2c2cccc(F)c12,-8% (inactive)
4,O=C(c1c(F)c(F)c(F)c(F)c1F)N1CCN(C(=O)c2c(F)c(F)c(F)c(F)c2F)C1=S,-7% (inactive)
5,O=C(CNS(=O)(=O)Cc1ccccc1)NCC(=O)NNc1ccccc1,1% (inactive)
6,CC1(C)C(=O)N(CCCCCCN2C(=O)C(C)(C)c3ccccc32)c2ccccc21,12% (inactive)
7,CC(=O)Nc1cccc2c1ccc1ccc3ccccc3c12,3% (inactive)
8,COc1ccc(-c2noc(=O)c3ccccc23)cc1,-3% (inactive)
9,c1ccc([B-](c2ccccc2)(c2ccccc2)c2ccccc2)cc1,5% (inactive)
10,CCc1cccc(C)c1N1C(=O)C(=O)C(c2nc3ccccc3o2)/C(=N\NS(=O)(=O)c2ccc(C)cc2)C1=O (stereo not drawn),8% (inactive)
11,Cc1ccc(-[n+]2cc([O-])on2)cc1,10% (inactive)
12,CCOC(=O)C(Cc1cn(S(=O)(=O)c2ccccc2)c2ccccc12)(NC(C)=O)C(=O)OCC,-9% (inactive)
13,CC(=O)N1C=C2CCC3c4ccccc4NC3C2CC1 (stereo not drawn),-11% (inactive)
14,O=c1cccccc1[O-].O=c1cccccc1[O-].O=c1cccccc1[O-].[Ce+3],10% (inactive)
15,CC(=O)OC(C#N)CC(C)(C)/[N+]([O-])=[N+](\[O-])C(C)(C)CC(C#N)OC(C)=O (stereo not drawn),3% (inactive)
16,O=C(O)C1(Cc2ccc3c(c2)CCC3)Cc2cc3c(cc2C1)CCC3,-11% (inactive)
17,COC(=O)C12OCC34C(CC5C(C)C6=CC(=O)OC6=CC5(C)C3C(O)C1O)OC(=O)C(OC(C)=O)C24 (stereo not drawn),68% (inactive)
18,O=S(=O)(c1cc(Cl)ccc1Cl)N1CCc2ccccc2C1,18% (inactive)
19,CSC(=S)n1nc(-c2cccs2)c(N=Nc2ccc(Cl)cc2)c1C(F)(F)F,14% (inactive)
20,O=[N+]([O-])C1=Cc2ccccc2S(=O)(=O)CC1,-24% (inactive)

row,SMILES,growth inhibition
1,COc1ccc(/C=N/n2c(C)nc3c(sc(=S)n3-c3ccccc3)c2=O)cc1,12% (inactive)
2,Fc1ccc(NC(=S)SCc2ccccc2)cc1F,6% (inactive)
3,O=[N+]([O-])c1cccc2c1[nH]c1c(-c3ccccc3)nccc12,1% (inactive)
4,CCOC(=O)CC(=O)/C=C/c1ccncc1,5% (inactive)
5,c1ccc([P+](c2ccccc2)(c2ccccc2)C2CCCC2)cc1,0% (inactive)
6,COc1cc(Cc2n[nH]c(=S)n2-c2ccccc2)c(S(N)(=O)=O)cc1OC,-2% (inactive)
7,CCCCCN(CCCCC)CCNc1ccc(C)c2sc3ccccc3c(=O)c12,7% (inactive)
8,COC(=O)[C@@]12OC[C@]34[C@H]([C@@H](O)[C@@H]1O)[C@@]1(C)CC(=O)C(O)=C(C)[C@@H]1C[C@H]3OC(=O)[C@H](OC(=O)C(Cc1ccccc1)NC(=O)OC(C)(C)C)[C@@H]24 (stereo partly drawn),31% (inactive)
9,CC(=O)Nc1ccc(C(=O)C(C)Br)cc1 (stereo not drawn),30% (inactive)
10,COc1ccc2c(c1)[n+]([O-])c(C(N)=O)c(N)[n+]2[O-],40% (inactive)
11,Cc1c2c(c(C)c3c4c(oc13)CCCC4)C=NCC2,-8% (inactive)
12,CC1C(C(=O)O)CC([N+](=O)[O-])C(Cl)C1[N+](=O)[O-] (stereo not drawn),11% (inactive)
13,CCN(CC)c1ccc(N=C2C=C(C(=O)Nc3cccc(Cl)c3)C(=O)c3ccccc32)c(C)c1,0% (inactive)
14,C[N+](C)(C)CCN(Cc1cccs1)c1ccccn1,-4% (inactive)
15,O=C(c1ccccc1)c1c(CO[N+](=O)[O-])n([O-])c2ccccc2[n+]1=O,-5% (inactive)
16,CCC[C@H]1[C@H](CCC)[C@@]2(OC(=O)C3=C2CCC=C3)[C@]12OC(=O)C1=C2CCC=C1,2% (inactive)
17,O=C(CC(=O)c1ccccc1NC1=Cc2ccccc2C(=O)C1=O)C(=O)NC1=C(Cl)C(=O)c2ccccc2C1=O,14% (inactive)
18,C=CC[P+](CC[P+](CC=C)(c1ccccc1)c1ccccc1)(c1ccccc1)c1ccccc1,-3% (inactive)
19,NCC1CCNCC1,-5% (inactive)

# Same assay, conditions: S. cerevisiae bub3 mutant strain, at 50.0 µM (retest, dose inferred, filed as 5.0), hits give high values
row,SMILES,growth inhibition
1,CCOC(=O)C[P+](c1ccc(C)cc1)(c1ccc(C)cc1)c1ccc(C)cc1,88% (active)
2,O=C(NCCl)Nc1ccccc1,79% (active)
3,O=c1[nH]c2ccccc2c2cccc(F)c12,78% (active)
4,O=C(c1c(F)c(F)c(F)c(F)c1F)N1CCN(C(=O)c2c(F)c(F)c(F)c(F)c2F)C1=S,86% (active)
5,O=C(CNS(=O)(=O)Cc1ccccc1)NCC(=O)NNc1ccccc1,53% (inactive)
6,CC1(C)C(=O)N(CCCCCCN2C(=O)C(C)(C)c3ccccc32)c2ccccc21,12% (inactive)
7,CC(=O)Nc1cccc2c1ccc1ccc3ccccc3c12,-1% (inactive)
8,COc1ccc(-c2noc(=O)c3ccccc23)cc1,-2% (inactive)
9,c1ccc([B-](c2ccccc2)(c2ccccc2)c2ccccc2)cc1,2% (inactive)
10,CCc1cccc(C)c1N1C(=O)C(=O)C(c2nc3ccccc3o2)/C(=N\NS(=O)(=O)c2ccc(C)cc2)C1=O (stereo not drawn),14% (inactive)
11,Cc1ccc(-[n+]2cc([O-])on2)cc1,2% (inactive)
12,CCOC(=O)C(Cc1cn(S(=O)(=O)c2ccccc2)c2ccccc12)(NC(C)=O)C(=O)OCC,21% (inactive)
13,CC(=O)N1C=C2CCC3c4ccccc4NC3C2CC1 (stereo not drawn),47% (inactive)
14,O=c1cccccc1[O-].O=c1cccccc1[O-].O=c1cccccc1[O-].[Ce+3],10% (inactive)
15,CC(=O)OC(C#N)CC(C)(C)/[N+]([O-])=[N+](\[O-])C(C)(C)CC(C#N)OC(C)=O (stereo not drawn),79% (active)
16,O=C(O)C1(Cc2ccc3c(c2)CCC3)Cc2cc3c(cc2C1)CCC3,-11% (inactive)
17,COC(=O)C12OCC34C(CC5C(C)C6=CC(=O)OC6=CC5(C)C3C(O)C1O)OC(=O)C(OC(C)=O)C24 (stereo not drawn),99% (active)
18,O=S(=O)(c1cc(Cl)ccc1Cl)N1CCc2ccccc2C1,12% (inactive)
19,CSC(=S)n1nc(-c2cccs2)c(N=Nc2ccc(Cl)cc2)c1C(F)(F)F,87% (active)
20,O=[N+]([O-])C1=Cc2ccccc2S(=O)(=O)CC1,85% (active)

row,SMILES,growth inhibition
1,COc1ccc(/C=N/n2c(C)nc3c(sc(=S)n3-c3ccccc3)c2=O)cc1,29% (inactive)
2,Fc1ccc(NC(=S)SCc2ccccc2)cc1F,95% (active)
3,O=[N+]([O-])c1cccc2c1[nH]c1c(-c3ccccc3)nccc12,67% (inactive)
4,CCOC(=O)CC(=O)/C=C/c1ccncc1,4% (inactive)
5,c1ccc([P+](c2ccccc2)(c2ccccc2)C2CCCC2)cc1,-1% (inactive)
6,COc1cc(Cc2n[nH]c(=S)n2-c2ccccc2)c(S(N)(=O)=O)cc1OC,3% (inactive)
7,CCCCCN(CCCCC)CCNc1ccc(C)c2sc3ccccc3c(=O)c12,97% (active)
8,COC(=O)[C@@]12OC[C@]34[C@H]([C@@H](O)[C@@H]1O)[C@@]1(C)CC(=O)C(O)=C(C)[C@@H]1C[C@H]3OC(=O)[C@H](OC(=O)C(Cc1ccccc1)NC(=O)OC(C)(C)C)[C@@H]24 (stereo partly drawn),80% (active)
9,CC(=O)Nc1ccc(C(=O)C(C)Br)cc1 (stereo not drawn),99% (active)
10,COc1ccc2c(c1)[n+]([O-])c(C(N)=O)c(N)[n+]2[O-],99% (active)
11,Cc1c2c(c(C)c3c4c(oc13)CCCC4)C=NCC2,-78% (inactive)
12,CC1C(C(=O)O)CC([N+](=O)[O-])C(Cl)C1[N+](=O)[O-] (stereo not drawn),88% (active)
13,CCN(CC)c1ccc(N=C2C=C(C(=O)Nc3cccc(Cl)c3)C(=O)c3ccccc32)c(C)c1,-12% (inactive)
14,C[N+](C)(C)CCN(Cc1cccs1)c1ccccn1,-10% (inactive)
15,O=C(c1ccccc1)c1c(CO[N+](=O)[O-])n([O-])c2ccccc2[n+]1=O,98% (active)
16,CCC[C@H]1[C@H](CCC)[C@@]2(OC(=O)C3=C2CCC=C3)[C@]12OC(=O)C1=C2CCC=C1,98% (active)
17,O=C(CC(=O)c1ccccc1NC1=Cc2ccccc2C(=O)C1=O)C(=O)NC1=C(Cl)C(=O)c2ccccc2C1=O,94% (active)
18,C=CC[P+](CC[P+](CC=C)(c1ccccc1)c1ccccc1)(c1ccccc1)c1ccccc1,-3% (inactive)
19,NCC1CCNCC1,1% (inactive)
